Screening results (PubChem)
aSyn 5UTR act – Activators via SNCA 5'UTR binding, MLPCN | alpha-synuclein 5'UTR reporter, activators screen | activity score, % (tested at 7.5 µM), hits read low | 7.1% of 300,000 active | AID 1814, 2009; in the data active means activity score below about -60%
An asterisk follows results filed as active. Not all results are given here.

O=C(N/N=C/c1ccccn1)c1ccccc1 was read as aSyn 5UTR act -90*.
For Cc1ccc(-c2nnc(-c3ccc4c(c3)OCO4)o2)cc1 the results were aSyn 5UTR act -116*.
`CCCc1cnc(N2CCN(C(=S)NC)CC2)nc1` gave aSyn 5UTR act -111*.
Cc1cc(C(=O)Nc2sc3c(c2C#N)CCC(C)C3)cs1 (stereo not drawn) was read as aSyn 5UTR act -103*.
`C=C(C)C1Cc2cc3ccc(=O)oc3cc2O1` (stereo not drawn) gave aSyn 5UTR act -65*.
COc1ccc(/C=N/Nc2ncc(Br)cn2)c(OC)c1 was read as aSyn 5UTR act -139*.
For COC(=O)c1cccc(NC(=O)NC23CC4CC(CC(C4)C2)C3)c1 the results were aSyn 5UTR act -98*.
For CN(C)CCNc1nc2sc3c(c2c(=O)n1CCc1ccccc1)CCCCC3 the results were aSyn 5UTR act -87*.
For COC(=O)c1ccc(COC(=O)c2ccc(SC)cc2OC)cc1 the results were aSyn 5UTR act -115*.
`c1ccc(CCNc2ncnc3c2cnn3-c2ccccc2)cc1` gave aSyn 5UTR act -149*.
Screening CC(=O)Nc1ccc(Nc2nc(C)c([N+](=O)[O-])c(N(C)c3ccccc3)n2)cc1 returned aSyn 5UTR act 86.
Fc1ccccc1NC(=S)N1CCC(c2ccccc2)C1 (stereo not drawn) was read as aSyn 5UTR act -111*.
Screening CCn1cc(Cl)c(C(=O)Nc2nccs2)n1 returned aSyn 5UTR act -82*.
`COc1ccc(C(=O)Nc2nc3ccccc3s2)cc1` gave aSyn 5UTR act 67.
Screening COc1ccc2nc(-c3ccccn3)[nH]c2c1 returned aSyn 5UTR act -80*.
`CC(=O)c1cnc2cc(-c3ccccc3)nn2c1C` gave aSyn 5UTR act -167*.
For CC(C)c1ccc(/C=N/N2CCCCC2)cc1 the results were aSyn 5UTR act -143*.
Cc1nc2cc(NC(=O)Nc3ccc(Br)cc3)ccc2o1 was read as aSyn 5UTR act -192*.
Screening COc1ccc(OCc2cc(C(=O)N3CCN(C4CCCC4)CC3)no2)c(Cl)c1 returned aSyn 5UTR act -80*.
`CCn1c(C)nc2cc(C(=O)OC(C(F)(F)C(F)F)C(F)(F)C(F)F)ccc21` gave aSyn 5UTR act -73*.
Screening CC(=O)c1ccc(-c2nc3ccccc3n2C)o1 returned aSyn 5UTR act -143*.
Cc1cccc(N2CCN(C(=O)CN3C(=O)C4CC=CCC4C3=O)CC2)c1C (stereo not drawn) was read as aSyn 5UTR act -113*.
Cc1ccc(C(=O)NNC(=O)CCCN2C(=O)/C(=C/c3ccccc3Cl)SC2=S)cc1 was read as aSyn 5UTR act 69.
For Nc1ccc2nc(SCC(=O)N3CCOCC3)sc2c1 the results were aSyn 5UTR act -71*.
For Cc1ccc(Nc2ncccc2C(N)=O)cc1 the results were aSyn 5UTR act -139*.
Screening COc1ccc(Oc2c(Cl)cnn(-c3ccc(Cl)c(Cl)c3)c2=O)cc1 returned aSyn 5UTR act 73.
For Cc1cc(O)ccc1Nc1nc2ccccc2nc1Nc1ccc(O)cc1C the results were aSyn 5UTR act -106*.
`Cc1ccc(-c2nsc3c(N4CCC(C(N)=O)CC4)ncnc23)cc1` gave aSyn 5UTR act -99*.
For O=C(Nc1cnc2ccccc2c1)N1CCCCC1 the results were aSyn 5UTR act -74*.
Screening COc1ccc(-n2ncc3c(NCCN4CCOCC4)ncnc32)cc1 returned aSyn 5UTR act -69*.
For O=C(Cn1cnc2c(oc3ccccc32)c1=O)c1ccccc1 the results were aSyn 5UTR act -106*.
Screening Cc1cccc(-n2c(=S)[nH]c3c(oc4ccccc43)c2=O)c1 returned aSyn 5UTR act -88*.
For CCOc1cc(/C=C/C(=O)Nc2ccc(C(=O)NCCN(CC)CC)cc2)ccc1OCC(C)C the results were aSyn 5UTR act 47.
Cc1ccc(NC(=O)c2cc3cc(OC(F)(F)F)ccc3[nH]2)cc1 was read as aSyn 5UTR act -77*.
CC1CCCC(C)N1C(=O)c1cc(-c2ccc3c(c2)OCO3)on1 (stereo not drawn) was read as aSyn 5UTR act -131*.
CCc1ccc(-c2cn3c(n2)SCC3)cc1 was read as aSyn 5UTR act -99*.
For CCOCCCNC(=O)c1cccc(OC2CCN(S(C)(=O)=O)CC2)c1 the results were aSyn 5UTR act -151*.
For O=C(Nc1ccccc1)c1ccc2c(c1)OCCO2 the results were aSyn 5UTR act -87*.
Cc1ccccc1C(=O)Nc1cccc(-c2ccc(N3CCOCC3)nn2)c1 was read as aSyn 5UTR act -65*.
Screening COc1cccc2sc(N3CCN(C(=O)c4ccc([N+](=O)[O-])o4)CC3)nc12 returned aSyn 5UTR act -110*.
Screening Cc1ccc(CNC(=O)Nc2cccc(C)c2)cc1 returned aSyn 5UTR act -117*.
COc1ccc(-n2c(C)cc(-c3cn4cccc(C)c4n3)c2C)cc1 was read as aSyn 5UTR act -79*.
Screening CCOc1cccc(/C=N/Nc2ccc(S(=O)(=O)N(CC)CC)cn2)c1O returned aSyn 5UTR act 88.
`Cc1cc(=O)[nH]c(N=N/C(=N/Nc2ccccc2C)c2ccccc2)n1` gave aSyn 5UTR act 82.
O=c1c(C=NCCCO)c(-c2ccccc2)[nH]n1-c1nc2ccccc2s1 was read as aSyn 5UTR act 60.
For CCN1/C(=C2\OC(=S)N(C)C2=O)Sc2ccccc21 the results were aSyn 5UTR act -129*.
For COc1ccc(N=C2C(=Nc3ccc(OC)cc3)N(c3ccccc3)C(=S)N2C(=O)c2ccc(Cl)cc2)cc1 the results were aSyn 5UTR act -200*.
C(=N\Nc1nncc2ccccc12)/c1ccccn1 was read as aSyn 5UTR act 98.
`Cc1cc(NC(=O)c2cc(-c3ccc(O)cc3)on2)no1` gave aSyn 5UTR act -62*.
`Cc1cccc(N/C=C/C(=O)c2ccc(Cl)cc2)c1` gave aSyn 5UTR act -157*.
Screening Cc1ccc2c(c1)C(O)(CC(=O)/C=C/C=C/c1ccccc1)C(=O)N2 (stereo not drawn) returned aSyn 5UTR act -112*.
O=C(CCS(=O)(=O)c1ccccc1)N1CCN(c2ccccc2)CC1 was read as aSyn 5UTR act -78*.
`CC(SCc1ccccc1)C(=O)Nc1ccc2c(c1)OCO2` (stereo not drawn) gave aSyn 5UTR act -66*.
`CN1CCN(C(c2ccc(Br)cc2)c2cc(Cl)c3cccnc3c2O)CC1` (stereo not drawn) gave aSyn 5UTR act 67.
For CCOC(=O)c1cnn(-c2ncnc3sc4c(c23)CCC4)c1N the results were aSyn 5UTR act -75*.
For Cc1ccc(OCc2ccc(C(=O)Nc3nc4ccccc4n3Cc3ccccc3)o2)c([N+](=O)[O-])c1 the results were aSyn 5UTR act 61.
`CCOc1ccc(-c2ccc(SC)nn2)cc1` gave aSyn 5UTR act 76.
`CCCCC(=O)/C=C/n1c(=S)oc2ccccc21` gave aSyn 5UTR act -151*.
For O=c1cc(-c2ccccc2F)oc2ccccc12 the results were aSyn 5UTR act -111*.
`O=C(Nc1nc(-c2cc(F)ccc2F)cs1)c1ccccn1` gave aSyn 5UTR act -115*.
For O=C(NCCSc1ccccc1)c1ccccc1 the results were aSyn 5UTR act -191*.
Screening COc1ccc2c(c1)CC/C(=C/c1ccco1)C2=O returned aSyn 5UTR act -160*.
